# Results filed as inconclusive are left out. Calls of active or inactive are those of the source. Calls follow the shape of the dose curve; as a rule, active = well fitted cell-killing curve with a large enough effect in the repeat runs; inconclusive = weak or mixed curves, or effect the other way; inactive = no such curve, though single readings can be large or run the other way.
# Experiment: qHTS assay to identify small molecule antagonists of the vitamin D receptor (VDR) signaling pathway - cell viability counter screen (AID 743225); also: nearly all actives have a fitted effect of over 50% in size
# Settings: VDR-bla HEK293T viability, CellTiter-Glo luminescence, 16 h; series mostly up to 61 µM
# Text: U.S. Tox21 Program National Center for Advancing Translational Sciences [NCATS] NIH Chemical Genomics Center [NCGC] U.S. Environmental Protection Agency [EPA] National Institutes of Environmental Health Sciences [NIEHS] National Toxicology Program [NTP] U.S. Food and Drug Administration [FDA] Tox21 Assay Overview: The vitamin D receptor (VDR), a member of nuclear hormone receptor superfamily, plays a critical role in calcium homeostasis and bone metabolism. It is also involved in cell differentiation and growth, and thrombogenicity. To identify the compounds that inhibit VDR signaling, the VDR-UAS-bla HEK 293T cell line (Invitrogen, Carlsbad, CA, USA) containing a beta-lactamase reporter gene under the control of an upstream activator sequence (UAS) was used to screen the Tox21 10K compound library. The cytotoxicity of the Tox21 compound library against the VDR-bla cell line was tested in parallel by measuring the cell viability using CellTiter-Glo assay (Promega, Madison, WI) in the same wells.
# Tox21 Assay Protocol Summary: VDR-bla cells were dispensed at 2,000 cells/5 uL of assay medium per well into black wall/clear-bottom 1536-well plates using a Multidrop Combi (Thermo Fisher Scientific, Waltham, MA) dispenser. After the assay plates were incubated at a 37C and 5% CO2 for 4 h, 23 nL of compounds dissolved in DMSO, positive controls or DMSO only was transferred to the assay plate by a Pintool station (Kalypsys, San Diego, CA), followed by addition of 1 uL of 1-alpha, 25-Dihydroxy Vitamin D3 (3 nM, final concentration in the wells) using a Bioraptr Flying Reagent Dispenser (FRD) workstation (Beckman Coulter, Indianapolis, IN). The plates were incubated at 37C and 5% CO2 for 16 h, and then 1 uL of LiveBLAzerTM B/G FRET substrate was added using a Bioraptr FRD. The plates were incubated at room temperature for 2 h and fluorescence intensity was measured by an Envision plate reader (PerkinElmer, Shelton, CT). For cell viability readout that measures cytotoxicity, 3 ul/well of CellTiter-Glo reagent was added into the assay plates using a Bioraptr FRD. After 30 min incubation at room temperature, the luminescence intensity in the plates was measured using a ViewLux plate reader (PerkinElmer).
row,SMILES,outcome
1,CC(C)(C)OC(=O)c1ncn2c1[C@@H]1CCCN1C(=O)c1c(Br)cccc1-2,inactive
2,OCCSCSCCO,inactive
3,O=C1CN=C(c2ccccc2)c2cc([N+](=O)[O-])ccc2N1,inactive
4,CC(Cl)(Cl)[N+](=O)[O-],inactive
5,O=[N+]([O-])c1cccc(O)c1,inactive
6,ClCC(Cl)Cl,inactive
7,CCOC(=O)CP(=O)(OCC)OCC,inactive
8,CN1C[C@@H](NS(=O)(=O)N(C)C)C[C@@H]2c3cccc4c3c(cn4C)C[C@H]21,inactive
9,C#CCN1C(=O)COc2cc(F)c(N3C(=O)C4=C(CCCC4)C3=O)cc21,inactive
10,CCC(Cl)[N+](=O)[O-] (stereo not given),inactive
11,COP(N)(=S)Oc1ccccc1C(=O)OC(C)C (stereo not given),inactive
12,CCOC(=O)C1(c2ccccc2)CCN(CCc2ccc(N)cc2)CC1,inactive
13,NC(=O)c1cc([N+](=O)[O-])cc([N+](=O)[O-])c1,inactive
14,O=C(CCCN1CCC(n2c(=O)[nH]c3ccccc32)CC1)c1ccc(F)cc1,inactive
15,CCOc1nc(C(Cl)(Cl)Cl)ns1,inactive
16,O=S(=O)(O)C(F)(F)C(F)(F)C(F)(F)C(F)(F)C(F)(F)C(F)(F)F,inactive
17,CNC(=O)Oc1ccc(N(C)C)c(C)c1,inactive
18,OC(c1ccccc1)(c1ccccc1)C1CCNCC1,inactive
19,CCC#N,inactive
20,CC1(C)COP(Oc2ccccc2)OC1,inactive

row,SMILES,outcome
1,CN1CCC(O)(c2ccc(F)cc2)C(C(=O)c2ccc(F)cc2)C1 (stereo not given),inactive
2,CCCCOC(=O)[C@@H](C)Oc1ccc(Oc2ccc(C#N)cc2F)cc1,inactive
3,O=NN1CCCCC1,inactive
4,CC1=C(C(=O)O)N2C(=O)[C@@H](N)[C@H]2SC1,inactive
5,CC(C)CC#N,inactive
6,CC(C)CP(=S)(S)CC(C)C,inactive
7,CNCC(=O)c1ccc(O)c(O)c1,inactive
8,CCOP(=O)(OCC)OP(=O)(OCC)OCC,inactive
9,CCC(=O)c1ccccc1,inactive
10,Cc1cccc(C#N)c1,inactive
11,CC1(C)C(=O)NC(=O)NC1=O,inactive
12,CN1C(=S)CN=C(c2ccccc2)c2cc(Cl)ccc21,inactive
13,CNC(=O)Oc1c(C(C)(C)C)cc(C)cc1C(C)(C)C,inactive
14,Cc1coc2c1CCC(C)C2 (stereo not given),inactive
15,C[C@]12CC[C@H]3[C@@H](CCC4=CC(=O)CC[C@@]43C)[C@@H]1CC[C@@H]2C(=O)O,inactive
16,CNC(=O)Oc1cccc(C(C)C)c1,inactive
17,CC(=O)[C@H]1CC[C@H]2[C@@H]3CC[C@H]4C[C@H](O)CC[C@]4(C)[C@H]3C(=O)C[C@]12C,inactive
18,COc1cc(C[C@@H](C)N)c(OC)cc1C,inactive
19,CCOC(=O)NC(=S)Nc1ccccc1NC(=S)NC(=O)OCC,inactive
20,COC(C)(C)C,inactive
